Records with an inconclusive call do not appear. Where a call stands in place of a potency, no number is given. Values without a mark were called inactive. Calls of active or inactive are those of the source. The call rests on the fitted dose curve.
experiment: qHTS assay to identify small molecule agonists of the hypoxia (HIF-1) signaling pathway - cell viability counter screen (AID 1224844); settings: HRE-bla ME-180 viability, CellTiter-Glo luminescence, 17 h; series mostly up to 76.8 µM; further: nearly all actives have a fitted effect of over 50% in size
Excerpt: National Center for Advancing Translational Sciences [NCATS]
NIH Chemical Genomics Center [NCGC]
U.S. Environmental Protection Agency [EPA]
National Institutes of Environmental Health Sciences [NIEHS]
National Toxicology Program [NTP]
U.S. Food and Drug Administration [FDA]
Hypoxia-inducible factor-1 (HIF-1) is the major hypoxia-regulated transcription factor that controls cellular responses to low oxygen concentration. HIF-1 is composed of two subunits: hypoxia responsive HIF-1-alpha and constitutively expressed HIF-1-beta, which is also known as aryl hydrocarbon receptor nuclear translocator. During hypoxic conditions, HIF-1-alpha heterodimerizes with HIF-1-beta and translocates into the nucleus where the HIF-1 complex binds to the hypoxia-response element (HRE) and activates expression of target genes such as VEGF (vascular endothelial growth factor). The HIF-1 pathway is essential to normal growth and development, and is involved in the pathophysiology of cancer, inflammation, and ischemia.
Using a beta-lactamase reporter-gene under control of the hypoxia response element, a cell-based assay [CellSensor(TM) HRE-bla ME-180 from Life Technologies, Carlsbad, CA] was used to measure hypoxia-induced signaling. Tox21 10K library compounds were measured for their ability to induce the reporter gene activity. The cytotoxicity of the Tox21 compound library against HRE-bla ME-180 cell line was tested in parallel by measuring cell viability using CellTiter-Glo assay (Promega, Madison, WI) in the same assay wells.
Tox21 Assay Protocol Summary:
HRE-bla ME-180 cells were dispensed at 2,000 cells per well in 6 uL of assay medium containing 0.5% dialyzed FBS into black wall/clear-bottom 1536-well plates using a Multidrop Combi (Thermo Scientific, Waltham, MA) dispenser. After the assay plates were incubated at 37C and 5% CO2 for 5 hrs, 23 nL of compounds dissolved in DMSO, positive controls or DMSO only was transferred to each well of the assay plate using a Pintool station (Kalypsys, San Diego, CA). The assay plates were incubated at 37C and 5% CO2 for 17 hrs. One uL of LiveBLAzerTM B/G FRET substrate (CCF4-AM) (Life Technologies) was added to each well using a Flying Reagent Dispenser (FRD, Aurora Discovery, San Diego, CA). After 2 hr incubation at room temperature, fluorescence intensity (405 nm excitation, 460 nm and 530 nm emissions) was measured using an Envision plate reader (PerkinElmer, Shelton, CT). For cytotoxicity, 4 ul/well of CellTiter-Glo reagent was added into the assay plates using an FRD. After 30 min incubation at room temperature, the luminescence intensity was measured using a ViewLux plate reader (PerkinElmer).
Potency means the concentration at half of the fitted maximal effect.

SMILES	Potency	activity change, negative = cytotoxicity
CC(C(=O)O)c1ccc(C(=O)c2cccs2)cc1 (stereo not given)	inactive	
CCCOC(=O)c1c(Cl)c(Cl)c(Cl)c(Cl)c1C(=O)OCCC	inactive	
BrC(Br)C(Br)Br	inactive	
CCC(=O)OCc1ccc(OC)cc1	inactive	
CC1CCC(C(C)CS)CC1S (stereo not given)	54.9 µM (active)	
Cc1ccc(S(=O)(=O)NC(=O)NC2CCCCC2)cc1	inactive	
CCOCCC(=O)OCC	inactive	
O=S(=O)(Cl)c1c(Cl)cccc1Cl	inactive	
CS(=O)(=O)c1ccc([C@@H](C[C@H]2CCC(=O)C2)C(=O)Nc2cnccn2)cc1Cl	inactive	
N[C@@H](Cc1cc(I)c(O)c(I)c1)C(=O)O	inactive	
CC(C)N=C=NC(C)C	inactive	
CNS(=O)(=O)c1cc(C(=O)N2CCC(CCN3C4CCC3CC(n3c(C)nc5ccccc53)C4)(c3cccc(F)c3)CC2)c(Cl)cc1F (stereo not given)	3.89 µM (active)	
Oc1ccc2c(c1)Cc1ccccc1-2	inactive	
CC(C)(C)NCC(O)COc1cccc2c1C[C@H](O)[C@H](O)C2 (stereo not given in full)	inactive	
COc1cc(S(=O)(=O)Nc2ccccc2)c(OC)cc1N	inactive	
CC1=CC[C@@H]2C[C@H]1C2(C)C		7.49% [at 15.8 µM]
COC(C)(C)OC	inactive	
C/C(C=O)=C\c1ccccc1	inactive	
O=C(NC(Cc1cc(=O)[nH]c2ccccc12)C(=O)O)c1ccc(Cl)cc1 (stereo not given)	inactive	
O=C(O)/C=C/c1ccc(O)c(O)c1	inactive	

SMILES	Potency	activity change, negative = cytotoxicity
CCCCC[C@H](O)/C=C/[C@H]1[C@H](O)CC(=O)[C@@H]1C/C=C\CCCC(=O)O	inactive	
O=C(NS(=O)(=O)/C=C/c1ccccc1)c1ccc(F)cc1Cl	inactive	
Cc1cccc2sc(N)nc12	inactive	
CC(C)(C)CCCCCCOC(=O)c1ccccc1C(=O)OCCCCCCC(C)(C)C	inactive	
OCC(CO)n1cnc(-c2ccc(F)cc2)c1-c1ccnc(Oc2ccccc2)n1	inactive	
CCOC(=O)N1CCC(Nc2ccc(Cl)cc2N)CC1	inactive	
COc1ccc(-n2nc(C(F)F)cc2-c2ccc(S(C)=O)cc2)cc1 (stereo not given)	inactive	
CN1CCCN(C(c2ccccc2)c2ccc(Cl)cc2)CC1 (stereo not given)	21.3 µM (active)	
CCCCCCCCCCCCCCCC(=O)OCC	inactive	
O=P(O)(O)Oc1ccccc1	inactive	
C=CC(=O)NC(C)C	inactive	
CCC1CCC(CCC(=O)O)C1 (stereo not given)	inactive	
Cc1cc(CCC(=O)OCCOCCOCCOC(=O)CCc2cc(C)c(O)c(C(C)(C)C)c2)cc(C(C)(C)C)c1O	inactive	
O=CNNC=O	inactive	
O=C(O)CCC(=O)c1ccc(-c2ccccc2)cc1	inactive	
ClC1=C(Cl)C1(Cl)Cl	inactive	
CN=C(N)NC(=O)Nc1c(C)cccc1C	inactive	
COc1ccc(C(=O)NCc2ccc(OCCN(C)C)cc2)cc1OC	inactive	
O=C1NC(=O)c2cccc3cccc1c23	inactive	
CCN(CC)CC(=O)Nc1c(C)cccc1C(=O)OC	inactive	
